Assay [1] in a line: qHTS of pediatric cancer cell lines to identify multiple opportunities for drug repurposing: Primary screen for control Hh wild type fibroblast cells (AID 1347106).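 Also: % is scaled to controls: 0 for no effect and ±100 for the full control effect; a drop in luminescence marks cytotoxicity and a rise apparent proliferation; nearly all actives have a fitted effect of over 55% in size.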 The conditions noted are these: Hh wild-type fibroblast viability, CellTiter-Glo luminescence, 48 h; series mostly up to 46 µM. The method in brief: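 Viability after 48 h compound treatment at 37C, 500-1,000 cells/well, read as ATP luminescence with CellTiter-Glo. Primary screens used 11-point (MIPE, 0.78 nM-46 µM) or 8-point (NPC, 0.59 nM-46 µM) final concentrations; follow-up screens used 11-point dilutions.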
(Quantitative high-throughput screening tests each substance at several concentrations.)

Assay [2] is described as follows: qHTS of pediatric cancer cell lines to identify multiple opportunities for drug repurposing: Primary screen for Rh30 cells (AID 1347107). Also: nearly all actives have a fitted effect of over 75% in size. Also: potency is read from the fitted curve at half-maximal effect. As to activity change, negative = cytotoxic: % is scaled to controls: 0 for no effect and ±100 for the full control effect. As to conditions: Rh30 rhabdomyosarcoma viability, CellTiter-Glo luminescence, 48 h; series mostly up to 46 µM. A digest of the protocol:
(§1)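 Cells (500-1,000/well) in growth media were settled 5 h at 37 degrees C, then given compounds for 48 h. Viability was read as CellTiter-Glo luminescence. Primary runs used MIPE at 11 points (0.78 nM-46 µM) and NPC at 8 points (0.59 nM-46 µM); follow-ups used 11 points.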

Assay [3] is described as follows: qHTS of pediatric cancer cell lines to identify multiple opportunities for drug repurposing: Primary screen for Rh41 cells (AID 1347108). Also: nearly all actives have a fitted effect of over 70% in size. Also: potency is read from the fitted curve at half-maximal effect.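 As to activity change, negative = cytotoxic: luminescence drop marks cytotoxic hits.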 The conditions noted are these: Rh41 rhabdomyosarcoma viability, CellTiter-Glo luminescence, 48 h; series mostly up to 46 µM. A digest of the protocol: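 Cells seeded at 500-1,000 cells/well in growth media, rested 5 hours at 37 degrees C, 5% CO2, then dosed; MIPE compounds at 11-point (from 0.78 nM) and NPC at 8-point (from 0.59 nM) final concentrations. Viability by CellTiter-Glo luminescence after 48 hours.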

A short description of assay [4]: qHTS of pediatric cancer cell lines to identify multiple opportunities for drug repurposing: Confirmatory screen for NB1643 cells (AID 1347109). Also: nearly all actives have a fitted effect of over 45% in size. Also: potency is read from the fitted curve at half-maximal effect.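 As to activity change, negative = cytotoxic: plate controls were DMSO for no effect and bortezomib for full effect.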 The conditions noted are these: NB1643 neuroblastoma cell viability; series mostly up to 45.9 µM. A digest of the protocol: as §1
A short description of assay [5]: qHTS of pediatric cancer cell lines to identify multiple opportunities for drug repurposing: Confirmatory screen for A673 cells (AID 1347110).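 Also: cells exposed to compound for 48 h before the viability read; nearly all actives have a fitted effect of over 65% in size.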 Also: potency is read from the fitted curve at half-maximal effect. As to conditions: A673 Ewing sarcoma cell viability; series mostly up to 45.9 µM. A digest of the protocol:
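qHTS titration format: primary MIPE 0.78 nM-46 µM (11 pts), NPC 0.59 nM-46 µM; confirmation 11 pts. 48 h, CTG luminescence.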

A short description of assay [6]: qHTS of pediatric cancer cell lines to identify multiple opportunities for drug repurposing: Confirmatory screen for LAN-5 cells (AID 1347113). Also: nearly all actives have a fitted effect of over 65% in size. Also: potency is read from the fitted curve at half-maximal effect. The conditions noted are these: LAN-5 neuroblastoma cell viability; series mostly up to 45.9 µM. The method in brief:
as §1

The nature of assay [7]: qHTS of pediatric cancer cell lines to identify multiple opportunities for drug repurposing: Confirmatory screen for NB-EBc1 cells (AID 1347115).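 Also: cells exposed to compound for 48 h before the viability read; nearly all actives have a fitted effect of over 45% in size.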 Also: potency is read from the fitted curve at half-maximal effect. As to activity change, negative = cytotoxic: % is scaled to controls: 0 for no effect and ±100 for the full control effect. The conditions noted are these: NB-EBc1 neuroblastoma cells, viability (cytotoxicity); series mostly up to 45.9 µM. The method in brief: as §1
Assay [8] in a line: qHTS of pediatric cancer cell lines to identify multiple opportunities for drug repurposing: Confirmatory screen for SK-N-MC cells (AID 1347111).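 Also: cells exposed to compound for 48 h before the readout; nearly all actives have a fitted effect of over 70% in size.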 Also: potency is read from the fitted curve at half-maximal effect.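 As to activity change, negative = cytotoxic: plate controls were DMSO for no effect and bortezomib for full effect.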 The conditions noted are these: SK-N-MC cell viability; series mostly up to 45.9 µM. The text has this:
Drug repurposing or repositioning has been offered as a strategy for drug development in oncology programs. This approach has special potential for childhood cancers and other rare or orphan diseases, where the expected return on new drug development has been a disincentive to pharmaceuticals.
In this project we exploit the poly-pharmacology of drugs to discover new indications via phenotypic screening of a panel of 19 well-characterized cell lines derived from solid tumors seen in children and adolescents. The goal is to identify approved drugs with previously unrecognized anticancer properties that has the potential to reveal new mechanisms and biological processes involved in carcinogenesis or drug resistance. We employed a titration-based paradigm (quantitative high-throughput screening or qHTS), where all compounds were tested at multiple concentrations for their effect on cell viability. Concentration-response curves (CRCs) were derived directly from the primary screen, and both potency and efficacy values were used to identify compounds with robust bioactivity profiles. We screened the NIH Chemical Genomics Center (NCGC) Pharmaceutical Collection (NPC) and Mechanism Interrogation Plate (MIPE) small molecule collections of approved and investigational compounds against these cell lines; and measured metabolically active cells after 48 hours of compound treatment as a proxy for cell viability.
Assay Submitter: Nathalia J. Martinez, National Center for Advancing Translational Sciences, National Institutes of Health, Rockville, MD, USA; email: natalia.martinez@nih.gov
[1] Shen, M et al. Quantitative high-throughput phenotypic screening of pediatric cancer cell lines identifies multiple opportunities for drug repurposing. Oncotarget 2017 Dec 19;9(4):4758-4772. PMID 29435139.
The cells were obtained from University of North Carolina (UNC), Pediatric Preclinical Testing Program (PPT), and Coriell Institute (CI).
qHTS cell viability assay:
Cells were assayed in growth media at a density of 500-1,000 cells/well. Five microliters of cells were dispensed into 1,536-well, white, solid-bottom, TC-treated plates (Greiner Bio One) using a multidrop dispenser and incubated at 37 degrees C, 5% CO2, under a humidified atmosphere for 5 hours. Twenty-three nanoliters of compounds and controls (neutral control DMSO or positive control bortezomib at final concentration of 2.3 µM) were subsequently transferred by Kalypsys pintool. For primary screens, the MIPE collection was tested at 11-point dilutions (final concentrations range from 0.78 nM to 46 µM) and the NPC collection at 8-point dilutions (final concentrations range from 0.59nM to 46 µM). Compounds tested in follow-up screens were assayed at 11-point dilutions. Cells were incubated for 48 hours, followed by addition of 3 uL of CellTiter-Glo (Promega). After a 15 min incubation at room temperature, samples were analyzed for luminescence intensity using a ViewLux High-throughput CCD imager equipped with clear filters.

Assay [9] in a line: qHTS of pediatric cancer cell lines to identify multiple opportunities for drug repurposing: Confirmatory screen for SJ-GBM2 cells (AID 1347116). Also: nearly all actives have a fitted effect of over 60% in size. Also: potency is read from the fitted curve at half-maximal effect.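 As to activity change, negative = cytotoxic: plate controls were DMSO for no effect and bortezomib for full effect.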 The conditions noted are these: SJ-GBM2 glioblastoma cells, viability; series mostly up to 45.9 µM. The method in brief: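 Viability measured as metabolically active cells via CellTiter-Glo luminescence following 48 hours of compound exposure, 11-point dilutions in confirmatory testing. 500-1,000 cells/well plated 5 hours before dosing; controls were DMSO and 2.3 µM bortezomib.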

Assay [10] can be described thus: qHTS of pediatric cancer cell lines to identify multiple opportunities for drug repurposing: Confirmatory screen for BT-12 cells (AID 1347112). Also: nearly all actives have a fitted effect of over 55% in size. Also: potency is read from the fitted curve at half-maximal effect. As to activity change, negative = cytotoxic: % is scaled to controls: 0 for no effect and ±100 for the full control effect. As to conditions: BT-12 rhabdoid tumor cells, viability; series mostly up to 45.9 µM. The method in brief:
as §1

Results filed as inconclusive are left out. A number with no mark means an inactive call. Activity calls are given as the source filed them. Calls follow the shape of the dose curve; as a rule, active = well fitted curve in the direction sought with a large enough effect; inconclusive = small, poorly fitted or top-dose-only effect, or another doubt; inactive = no such curve, though single readings can be large; an effect the other way counts as inactive or inconclusive.

In the case of `NS(=O)(=O)c1cc2c(cc1Cl)NC(CC1CCCC1)NS2(=O)=O` (configuration not stated), the Potency result in assay [1], in assay [2] and in [3] was “inactive” throughout.

Consider `CCN(CC)CCNC(=O)c1cc(Br)c(N)cc1OC`, for which the Potency result in assay [1], in [2] and in [3] was “inactive” each time.

Take `COc1ccc(-c2cc(C(F)F)nn2-c2ccc(S(N)(=O)=O)cc2)cc1F`: the Potency entry in assay [1], in [2] and in [3] was “inactive” in each case.

Consider `CC(=O)Nc1ncc([N+](=O)[O-])s1`, for which the Potency result in assay [1], in assay [2] and in assay [3] was “inactive” in each case.

On to `O=C1OC2(c3ccccc31)c1cc(Br)c(O)c(Br)c1Oc1c2cc(Br)c(O)c1Br`, for which the Potency entry in assay [1], in assay [2] and in assay [3] was “inactive” in each case.

With `CC(C)CCCC(C)N` (configuration not stated), the Potency result in assay [1], in assay [2] and in assay [3] was “inactive” in each case.

As for `C#C[C@]1(O)CC[C@H]2[C@@H]3CCc4cc(OC)ccc4[C@H]3CC[C@@]21C`, the Potency result in assay [1], in assay [2] and in assay [3] was “inactive” each time.

As to `O=C(O)C(Cc1cc(I)c(O)c(I)c1)c1ccccc1` (configuration not stated), the Potency result in [1], in [2] and in assay [3] was “inactive” each time.

Turning to `NCCNC(=O)c1ccc(Cl)cn1`, the Potency entry in assay [1], in assay [2] and in assay [3] was “inactive” each time.

As to `CC(C)NCC(O)c1ccc2ccccc2c1` (configuration not stated), the Potency entry in assay [1], in assay [2] and in assay [3] was “inactive” throughout.

Consider `CN(CCCN1c2ccccc2CCc2ccccc21)CC(=O)c1ccc(Cl)cc1`, for which the Potency entry in assay [1], in assay [2] and in assay [3] was “inactive” in each case.

On to `NC(=O)C1(N2CCCCC2)CCN(CCCC(=O)c2ccc(F)cc2)CC1`, for which the Potency entry in [1], in [2] and in [3] was “inactive” throughout.

Take `CCc1cc(Cl)c(OC)c(C(=O)NC[C@@H]2CCCN2CC)c1O`: the Potency result in [1], in assay [2] and in [3] was “inactive” throughout.

With `O=C(c1ccc(F)cc1)C1CCN(CCn2c(=S)[nH]c3ccccc3c2=O)CC1`, the Potency result in [1], in assay [2] and in assay [3] was “inactive” each time.

Turning to `CC(C)Nc1cccnc1N1CCN(C(=O)c2cc3cc(NS(C)(=O)=O)ccc3[nH]2)CC1`, the Potency entry in assay [1], in assay [2] and in assay [3] was “inactive” in each case.

Turning to `CCC1Nc2cc(Cl)c(S(N)(=O)=O)cc2S(=O)(=O)N1` (configuration not stated), the Potency entry in assay [1], in assay [2] and in [3] was “inactive” throughout.

As to `OC[C@H]1O[C@@H](Oc2ccc(O)cc2)[C@H](O)[C@@H](O)[C@@H]1O`, the Potency result in assay [1], in [2] and in [3] was “inactive” in each case.

As for `CC(=O)NO`, the Potency result in assay [1], in assay [2] and in [3] was “inactive” in each case.

As to `Clc1cccc(C(c2ccc3nc[nH]c3c2)n2ccnc2)c1` (configuration not stated), the Potency result in assay [1], in assay [2] and in [3] was “inactive” in each case.

`CC(=O)Oc1ccc(C)cc1`: the Potency result in [1], in assay [2] and in assay [3] was “inactive” throughout.

With `CCOC(=O)C(C#N)=C(c1ccccc1)c1ccccc1`, the Potency entry in assay [1], in assay [2] and in assay [3] was “inactive” in each case.

Regarding `CC(C)(C)NC[C@H](O)COc1nsnc1N1CCOCC1`, the Potency entry in assay [1], in assay [2] and in assay [3] was “inactive” each time.

With `CC(C)Cn1cnc2c1c(=O)n(C)c(=O)n2C`, the Potency result in assay [1], in [2] and in assay [3] was “inactive” throughout.

On to `CO[C@]12C[C@@H](COC(=O)c3cncc(Br)c3)CN(C)[C@@H]1Cc1cn(C)c3cccc2c13`, for which the Potency entry in [1], in assay [2] and in assay [3] was “inactive” throughout.

As to `C=C[C@@]1(C)CC(=O)[C@]2(O)[C@@]3(C)[C@@H](O)CCC(C)(C)[C@@H]3[C@H](O)[C@H](OC(C)=O)[C@@]2(C)O1`, the Potency result in [1], in assay [2], in [3], in assay [4], in assay [5] and in [6] was “inactive” in each case. The Potency entry in assay [7] is “inactive”.

On to `Nc1nc(Cl)nc2c1ncn2[C@@H]1O[C@H](CO)[C@@H](O)[C@@H]1F`, for which the Potency entry in assay [1], in assay [2] and in [3] was “inactive” in each case. The Potency in assay [4] is 1.47 µM (active); in assay [5] it was 1.04 µM (active); in assay [8], 0.0928 µM (active); in [6], 1.65 µM (active); in assay [9] it was 0.233 µM (active).

On to `CN(C)C(=O)Nc1ccc(Cl)c(Cl)c1`, for which the Potency result in [1], in assay [2], in assay [3] and in assay [5] was “inactive” each time. In assay [7], the Potency was 23.3 µM (active).

For the compound `C[C@@]12C(=O)OC(=O)[C@]1(C)C1CCC2O1`, the Potency in [3] was 2.66 µM (active); in assay [4], 2.93 µM (active); in [5], 7.37 µM (active); in assay [8], 3.29 µM (active); in assay [10], 8.27 µM (active); in [6], 2.93 µM (active). For the same compound, the Potency in assay [7] is 5.22 µM (active); in [9] it was 8.27 µM (active).

On to `COc1ccc(C(=O)c2ccccc2)c(O)c1`, for which the Potency entry in [1], in assay [2], in [3], in [4], in assay [5] and in [8] was “inactive” in each case. The Potency result in [10], in assay [6], in assay [7] and in assay [9] was “inactive” throughout.

Turning to `CCCCCCCCCCCCOCCOCCOCCOCCOCCOCCOCCOCCOCCO`, the Potency result in [1], in assay [2], in assay [4] and in assay [9] was “inactive” in each case.

Turning to `CN1CCN(CCC(=O)N2c3ccccc3Sc3ccc(C(F)(F)F)cc32)CC1`, in assay [2], the Potency entry was “inactive”.

Take `CCN1/C(=C/C=C/c2sc3ccccc3[n+]2CC)Sc2ccccc21`: the Potency in assay [2] was 3.26 µM (active); in assay [3] it was 1.64 µM (active); in [4] it was 1.31 µM (active); in assay [5], 0.456 µM (active); in [8] it was 0.827 µM (active); in [10], 1.17 µM (active). Also, the Potency in [6] was 0.737 µM (active); in assay [7] it was 2.61 µM (active); in assay [9] it was 2.04 µM (active).

As for `CCN[C@@H]1C[C@H](N)[C@@H](OC2OC(CN)=CCC2N)[C@H](O)[C@H]1O[C@H]1OC[C@](C)(O)[C@H](NC)[C@H]1O` (some centres not stated), the activity change, negative = cytotoxic was 8.24% [at 0.597 µM] in [1]; 14.5% [at 0.597 µM] in assay [2]; 8.19% [at 0.597 µM] in assay [3]; 11.9% [at 0.556 µM] in assay [4]; -2.44% [at 0.556 µM] in [8]; -6.5% [at 0.556 µM] in assay [10]. The activity change, negative = cytotoxic in [7] is -1.08% [at 0.556 µM]; in assay [9], 5.75% [at 0.556 µM].

The values are drawn from PubChem BioAssay (NCATS).
